Bioassay records: PubChem, National Center for Advancing Translational Sciences (NCATS)
Only some compounds are listed: those with a hit (about 9.2% of all), similar ones and a draw of the others.
Rab9 prom act: qHTS Assay for Rab9 Promoter Activators; Huh7 Rab9 promoter-luciferase reporter, luminescence, 24 h; hit rate 2.8% among 320,000; Potency, µM (doses to about 9.22 µM), inactives show at the highest dose activation, negative = inhibition, actives largely listed as activators; AID 485297, 2010; note: % of control where 0% means no effect; nearly all actives have a fitted effect of over 60% in size
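Huh7 reporter line, Rab9 promoter upstream of luciferase. Compound exposure 24 h at 37 °C in reduced-serum medium with 10% FBS. Read-out: luminescence.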
SMN2 splice enh: qHTS Assay for Enhancers of SMN2 Splice Variant Expression. Potency, µM (titrated, usually from 46.1 µM), without a hit: at the top dose activity change, positive = activation, most hits filed as activators. AID 1458, 2008. hit rate 2.8% among 210,000. HEK293 SMN2-luciferase splicing reporter, luminescence, 30-36 h; note: % of control where 0% means no effect; nearly all actives have a fitted effect of over 55% in size
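qHTS luciferase splicing reporter: luminescence rises when SMN2 exon 7 is included in transfected HEK293 cells. Compound exposure lasted 30-36 h at 37C, with 4.5 mM final sodium butyrate as control, followed by a ONE-Glo read.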
NPC1 promoter act: qHTS Assay for NPC1 Promoter Activators | Huh7 NPC1 promoter luciferase reporter, 24 h | Potency, µM (series often up to 9.22 µM), for inactives: at the highest dose activation, actives largely listed as activators | hit rate 2.4% among 320,000 | AID 485313, 2010; note: % of control where 0% means no effect; nearly all actives have a fitted effect of over 60% in size
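Cells: Huh7 expressing luciferase under the NPC1 promoter, 1500/well. Seeded 2 h, compound added, incubated 24 h at 37 °C. Luciferase reagent, 10 min ambient, then luminescence.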
ELG1 genotox: qHTS screen for small molecules that induce genotoxicity in human embryonic kidney (HEK293T) cells expressing luciferase-tagged ELG1; HEK293T ELG1-luciferase reporter, luminescence, 16 h; Potency, µM (series often up to 46 µM), inactives show at the highest dose activity change, positive = activation, actives largely listed as activators; hit rate 1.3% among 330,000; AID 504466, 2011; note: % of control where 0% means no effect; nearly all actives have a fitted effect of over 60% in size
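Luminescence read-out: rising ELG1-luciferase signal, reflecting elevated ELG1 protein under genetic stress, flags genotoxic compounds. Cells were treated for 16 hr at 37 °C before ONE-Glo detection.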
FLuc counter: qHTS profiling assay for firefly luciferase inhibitor/activator using purifed enzyme and Km concentrations of substrates (counterscreen for miR-21 project); AID 588342, 2011; purified FLuc, Km substrates, luminescence inhibition; Potency, µM (series often up to 57.5 µM), inactives show top-dose activity change, negative = inhibition, actives largely listed as inhibitors; hit rate 6.9% among 360,000;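 note: plate controls were vehicle for no effect and reference inhibitor for full effect; nearly all actives have a fitted effect of over 55% in size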
Target sequence (P08659 whole entry, looked up): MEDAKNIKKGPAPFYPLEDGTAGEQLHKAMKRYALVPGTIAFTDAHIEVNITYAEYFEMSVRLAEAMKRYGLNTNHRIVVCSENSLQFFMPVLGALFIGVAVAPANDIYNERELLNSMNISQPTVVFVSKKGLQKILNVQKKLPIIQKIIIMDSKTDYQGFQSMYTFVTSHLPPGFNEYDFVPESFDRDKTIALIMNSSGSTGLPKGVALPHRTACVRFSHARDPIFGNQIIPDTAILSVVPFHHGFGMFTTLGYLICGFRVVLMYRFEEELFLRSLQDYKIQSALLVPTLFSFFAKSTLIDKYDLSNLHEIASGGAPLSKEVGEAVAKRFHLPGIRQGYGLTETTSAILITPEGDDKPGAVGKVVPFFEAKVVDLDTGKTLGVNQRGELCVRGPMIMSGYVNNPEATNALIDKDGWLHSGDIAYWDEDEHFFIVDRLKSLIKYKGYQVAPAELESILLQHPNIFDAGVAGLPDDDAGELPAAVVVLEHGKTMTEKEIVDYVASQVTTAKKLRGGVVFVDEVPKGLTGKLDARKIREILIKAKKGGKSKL
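Biochemical qHTS of compounds, final roughly 60 µM downward over six points, against 10 nM purified firefly luciferase using Km concentrations of substrates (10 uM D-luciferin, 10 uM ATP) in Tris acetate pH 7.5 buffer; luminescence output.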
ELG1 repair inh: qHTS screen for small molecules that inhibit ELG1-dependent DNA repair in human embryonic kidney (HEK293T) cells expressing luciferase-tagged ELG1; HEK293T ELG1-luciferase reporter, luminescence, 16 h; DNA damage induced by 5-fluorouridine; Potency, µM (top dose mostly 46.1 µM), for the others: at the top dose activity change, negative = inhibition, most hits filed as inhibitors; hit rate 2.3% among 330,000; AID 504467, 2011; note: % is set by controls: 0 for no effect and ±100 for the full control effect; nearly all actives have a fitted effect of over 55% in size
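DMSO vehicle served as the neutral condition. Each well held 2,000 cells given 5-fluorouridine plus compound; after 16 hr at 37 °C/5% CO2, ONE-Glo was added and luciferase measured 30 min later.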
* marks the source's active call; other numbers are inactive results; ? = inconclusive; nt = not tested or not shown. Calls come from the whole dose curve; as a rule, active = well fitted curve in the direction sought with a large enough effect; inconclusive = small, poorly fitted or top-dose-only effect, or another doubt; inactive = no such curve, though single readings can be large; an effect the other way counts as inactive or inconclusive. Potency is the fitted concentration of half-maximal effect.

SMILES	Rab9 prom act	SMN2 splice enh	NPC1 promoter act	ELG1 genotox	FLuc counter	ELG1 repair inh
N#Cc1ccc(CN2CC[C@@]3(CCCN(C(=O)c4cccc(F)c4)C3)C2)cc1	nt	-45%	nt	nt	nt	nt
Cc1cccc(N=C2NN=C(c3c(C)[nH]c4ccccc34)CS2)c1	0%	-106%	-6%	-5%	-1%	?
Cc1c(C(=O)Nc2ccccn2)sc2nc3n(c(=O)c12)CCC3	0.89µM*	nt	1.3µM*	?	9.5µM*	?
CN(C(=O)C1CCOC1)c1nnc(-c2ccncc2)s1 (stereo not given)	-7%	?	-1%	-9%	-4%	-10%
CCn1c(-c2cc(-c3cccc(OC)c3)nc3ccccc23)n[nH]c1=S	-1%	2%	-2%	3%	24µM*	-5%
CCN(CC)S(=O)(=O)c1cccc(NC(=O)CC2CCCC2)c1	3%	nt	-1%	-29%	-1%	?
CCOc1cc(N2CCOCC2)c(OCC)cc1NC(=O)CSc1ccccc1C(=O)O	-5%	nt	-3%	-3%	-1%	-2%
CCCCCC(=O)N1CCN(S(=O)(=O)c2ccc3c(c2)OCCO3)CC1	1%	nt	0%	1%	-1%	-1%
Cc1ccc(N=c2ssnc2Cl)cc1	7%	-11%	1%	-7%	21µM*	?
COc1ccc(NC(=O)COC(=O)c2ccc(S(=O)(=O)N3CCCCCC3)cc2)c(OC)c1	9%	nt	0%	3%	3%	22%
CCCC(=O)Nc1ccc(C(=O)COC(=O)C2CC2)cc1	nt	nt	nt	15%	nt	?
Cc1cccc(N=C2NN=C(c3ccc4c(c3)OCCO4)CS2)c1	2.8µM*	-3%	2.8µM*	?	1.2µM*	?
O=C(/C=C/c1ccc(Br)cc1)c1ccc(NC(=O)c2ccco2)cc1	11%	3%	1%	1%	?	?
CCc1ccc(NC(=O)C2CCCN(S(=O)(=O)c3ccc(F)cc3)C2)cc1 (stereo not given)	nt	-8%	nt	nt	-7%	nt
COc1ccc(Nc2cc(C(=O)NCc3ccccc3OC)c3ccccc3n2)cc1	nt	nt	nt	nt	11µM*	nt
O=C(N/N=C\c1ccncc1)c1ccc(Br)s1	5%	nt	-4%	9%	15µM*	?
CSC1=NC(=O)/C(=C/c2ccc(SC)cc2)S1	6%	-13%	-1%	8%	9.5µM*	?
CCOC(=O)Cn1nc(C)c(-c2ccccc2)c1N	5%	-5%	-1%	-1%	-5%	14%
CCOc1ccc(-c2cc(CCCC(=O)NCCc3ccc(OCC)c(OCC)c3)no2)cc1	nt	20%	nt	nt	9.5µM*	nt
Cc1cccc2c1cnn2C(=O)CCC(=O)NCC(C)c1ccccc1 (stereo not given)	-1%	nt	1%	-3%	-2%	4%
Cc1cc(/C=C2\SC(=S)NC2=O)c(C)n1-c1ccc(O)cc1	1.8µM*	nt	1.8µM*	?	0.85µM*	?
COc1cc(-c2noc(-c3cc(C(C)C)[nH]n3)n2)cc(OC)c1OC	nt	nt	nt	nt	-2%	nt
COc1cccc(C2NC(=O)c3n[nH]c(-c4cccs4)c32)c1 (stereo not given)	nt	-13%	nt	nt	-3%	nt
COc1ccc(NS(=O)(=O)c2cc(NC(=O)c3ccc(Cl)cc3)ccc2N2CCOCC2)cc1	nt	nt	nt	-1%	nt	9.2µM*
Cc1oc(=O)c(NC(=O)c2ccc(Cl)cc2)cc1C(=O)c1ccccc1	2%	-5%	0%	7%	-17%	?
SMILES	Rab9 prom act	SMN2 splice enh	NPC1 promoter act	ELG1 genotox	FLuc counter	ELG1 repair inh
COc1cc(-c2nnn(CC(=O)N3CCOCC3)n2)cc(OC)c1OC	-1%	-11%	1%	0%	-2%	23%
CCN(CC)CC1CCCCN1CC(=O)N1c2ccccc2C(=O)Nc2cccnc21 (stereo not given)	-3%	0%	-3%	nt	3%	nt
COc1ccc2c(Cl)c(C(N)=O)sc2c1	21%	16%	13%	-3%	15µM*	0%
COc1ccc(C(=O)Nc2ccccc2C(=O)Nc2ccncc2)cc1	?	nt	?	?	1.7µM*	?
COc1ccccc1NC(=O)/C=C1\NC(=O)CS1	1%	22%	-2%	5%	-15%	15%
CCCN(CCC)CCNC(=O)Cn1ncc2c([nH]c3ccc(C)cc32)c1=O	nt	nt	nt	nt	0%	nt
Cc1ccc(-n2[nH]c(C)c(/C=N/Nc3ccc([N+](=O)[O-])cc3[N+](=O)[O-])c2=O)cc1	-11%	-63%	-8%	-11%	19µM*	-21%
COc1cccc(-c2nn(-c3ccc(C)cc3)cc2C(=O)NCC2CCCO2)c1 (stereo not given)	13%	nt	-1%	-5%	9.5µM*	-29%
COC(CNC(=O)C1CC(=O)N(CCc2ccc(C)cc2)C1)OC (stereo not given)	-2%	nt	0%	0%	-1%	-18%
Cc1ccc(/C(N)=N/OC(=O)CCC2CCCC2)cc1	4%	22%	-3%	11%	15µM*	?
COc1cccc(OCc2cc(C(=O)N(C)CCOc3ccc(C)cc3)no2)c1	2.8µM*	nt	3.5µM*	?	13µM*	?
COc1ccc(/C=N/N=C2/CC(C)(C)Cc3n[nH]c(=O)cc32)cc1	2%	2%	-1%	2%	-6%	-11%
O=C1/C(=C/c2ccc(O)c([N+](=O)[O-])c2)SC(=S)N1Cc1ccccc1	-2%	-71%	-3%	-14%	?	18µM*
COc1ccc(NC(=O)C2CCN(c3nc(C)cc(C)n3)CC2)cc1	-9%	-1%	-5%	-1%	-2%	-14%
COc1cccc(C(=O)Nc2cccc(-c3cn4c(C)csc4n3)c2)c1OC	nt	nt	nt	nt	7.6µM*	nt
COc1cccc(/C=N/NC(=O)c2cccc3ccccc23)c1	-2%	nt	10%	-6%	-11%	-12%
CCCCCC(=O)N/N=C/c1ccc(N(C)C)cc1	?	?	?	?	12µM*	?
